Assay results published in ChEMBL document CHEMBL1961873, “Compounds: GSK PKIS; Assays: Nanosyn kinase panel” (2012).

How the values were obtained:
[1] = target: Fibroblast growth factor receptor 4 (Homo sapiens) (UniProt P22455); details: at 1 µM;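 also: reported figure is the averaged percent inhibition of FGFR4, from the GSK PKIS kinase screening panel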
[2] = target: Tyrosine-protein kinase Fgr (Homo sapiens) (UniProt P09769); details: at 0.1 µM
[3] = target: Tyrosine-protein kinase Fgr (Homo sapiens) (UniProt P09769); details: at 1 µM
[4] = target: Vascular endothelial growth factor receptor 1 (Homo sapiens) (UniProt P17948); details: at 0.1 µM
[5] = target: Vascular endothelial growth factor receptor 1 (Homo sapiens) (UniProt P17948); details: at 1 µM
[6] = target: Receptor-type tyrosine-protein kinase FLT3 (Homo sapiens) (UniProt P36888); details: at 0.1 µM
[7] = target: Receptor-type tyrosine-protein kinase FLT3 (Homo sapiens) (UniProt P36888); details: at 1 µM
[8] = system: T1, Receptor-type tyrosine-protein kinase FLT3 (Homo sapiens), P36888 [D835Y]; details: at 0.1 µM
T1 sequence (whole entry): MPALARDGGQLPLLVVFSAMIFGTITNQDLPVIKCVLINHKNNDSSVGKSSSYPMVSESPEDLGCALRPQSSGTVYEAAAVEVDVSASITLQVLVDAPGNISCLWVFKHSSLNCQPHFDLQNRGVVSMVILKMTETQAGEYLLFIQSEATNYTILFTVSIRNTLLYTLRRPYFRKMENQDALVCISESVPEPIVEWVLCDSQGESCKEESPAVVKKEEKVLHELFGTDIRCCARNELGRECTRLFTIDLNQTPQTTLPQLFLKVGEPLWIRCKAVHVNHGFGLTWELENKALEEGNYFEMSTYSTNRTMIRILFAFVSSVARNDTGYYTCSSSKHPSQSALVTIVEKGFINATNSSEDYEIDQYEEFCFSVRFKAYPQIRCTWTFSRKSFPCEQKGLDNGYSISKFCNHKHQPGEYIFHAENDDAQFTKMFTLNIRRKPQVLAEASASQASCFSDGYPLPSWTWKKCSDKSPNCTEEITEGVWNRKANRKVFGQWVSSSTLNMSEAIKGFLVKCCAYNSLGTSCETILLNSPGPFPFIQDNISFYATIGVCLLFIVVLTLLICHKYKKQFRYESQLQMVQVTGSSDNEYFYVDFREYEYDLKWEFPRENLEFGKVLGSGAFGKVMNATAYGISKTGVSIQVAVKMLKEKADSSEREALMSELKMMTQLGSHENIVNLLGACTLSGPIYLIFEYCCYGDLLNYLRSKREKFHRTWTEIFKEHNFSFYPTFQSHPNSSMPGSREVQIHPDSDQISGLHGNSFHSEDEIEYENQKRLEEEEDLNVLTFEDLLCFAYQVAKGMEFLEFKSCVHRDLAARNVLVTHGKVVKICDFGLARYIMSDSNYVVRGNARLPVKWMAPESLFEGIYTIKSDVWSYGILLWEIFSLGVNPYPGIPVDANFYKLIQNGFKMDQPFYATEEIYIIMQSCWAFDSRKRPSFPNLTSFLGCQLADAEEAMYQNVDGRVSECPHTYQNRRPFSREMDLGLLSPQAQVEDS

[9] = target: Non-receptor tyrosine-protein kinase TYK2 (Homo sapiens) (UniProt P29597); details: at 1 µM;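 also: values are mean percent inhibition of TYK2 kinase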
[10] = target: T2, Tyrosine-protein kinase receptor TYRO3 (Homo sapiens) (UniProt Q06418); details: at 0.1 µM;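 also: reported percentages are averaged inhibition values of TYRO3 kinase activity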
T2 sequence (whole entry): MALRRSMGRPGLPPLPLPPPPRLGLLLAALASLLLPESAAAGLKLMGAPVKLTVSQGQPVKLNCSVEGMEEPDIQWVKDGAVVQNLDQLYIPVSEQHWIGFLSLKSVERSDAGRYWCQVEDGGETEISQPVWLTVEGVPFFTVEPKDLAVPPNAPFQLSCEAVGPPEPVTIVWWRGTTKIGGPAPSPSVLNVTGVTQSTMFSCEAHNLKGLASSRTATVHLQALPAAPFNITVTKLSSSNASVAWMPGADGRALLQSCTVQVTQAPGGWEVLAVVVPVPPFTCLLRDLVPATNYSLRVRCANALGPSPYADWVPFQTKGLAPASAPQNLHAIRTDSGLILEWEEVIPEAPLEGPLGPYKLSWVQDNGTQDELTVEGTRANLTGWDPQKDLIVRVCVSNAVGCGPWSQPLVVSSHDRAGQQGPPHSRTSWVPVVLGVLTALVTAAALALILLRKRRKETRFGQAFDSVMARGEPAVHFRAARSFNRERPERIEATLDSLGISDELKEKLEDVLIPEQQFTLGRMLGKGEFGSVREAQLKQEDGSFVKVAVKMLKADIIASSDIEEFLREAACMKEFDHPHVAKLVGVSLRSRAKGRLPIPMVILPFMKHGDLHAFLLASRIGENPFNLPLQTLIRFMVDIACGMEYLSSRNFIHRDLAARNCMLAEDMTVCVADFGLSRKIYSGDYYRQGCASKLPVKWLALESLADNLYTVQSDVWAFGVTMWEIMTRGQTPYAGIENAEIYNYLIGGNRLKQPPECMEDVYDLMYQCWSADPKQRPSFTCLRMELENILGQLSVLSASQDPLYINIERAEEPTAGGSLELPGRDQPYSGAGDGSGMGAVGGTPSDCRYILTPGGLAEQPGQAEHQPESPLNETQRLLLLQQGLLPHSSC

Tyrosine-protein kinase Fgr (Homo sapiens), sequence (P09769 2-529 limits assumed): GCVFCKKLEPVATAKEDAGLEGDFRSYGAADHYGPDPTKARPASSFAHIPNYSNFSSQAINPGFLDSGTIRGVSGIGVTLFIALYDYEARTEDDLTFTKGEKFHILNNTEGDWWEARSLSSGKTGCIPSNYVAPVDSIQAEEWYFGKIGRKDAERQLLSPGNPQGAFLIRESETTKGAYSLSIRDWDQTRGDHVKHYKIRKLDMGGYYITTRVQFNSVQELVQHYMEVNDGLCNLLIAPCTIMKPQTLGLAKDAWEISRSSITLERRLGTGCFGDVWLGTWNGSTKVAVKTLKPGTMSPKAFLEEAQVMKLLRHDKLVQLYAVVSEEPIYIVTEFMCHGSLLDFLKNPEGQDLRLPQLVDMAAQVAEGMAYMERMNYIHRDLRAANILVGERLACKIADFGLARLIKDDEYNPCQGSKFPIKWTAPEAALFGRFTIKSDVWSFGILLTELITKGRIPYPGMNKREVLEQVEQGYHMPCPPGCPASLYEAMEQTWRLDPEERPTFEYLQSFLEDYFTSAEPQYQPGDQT
Fibroblast growth factor receptor 4 (Homo sapiens), sequence (P22455 22-802 limits assumed): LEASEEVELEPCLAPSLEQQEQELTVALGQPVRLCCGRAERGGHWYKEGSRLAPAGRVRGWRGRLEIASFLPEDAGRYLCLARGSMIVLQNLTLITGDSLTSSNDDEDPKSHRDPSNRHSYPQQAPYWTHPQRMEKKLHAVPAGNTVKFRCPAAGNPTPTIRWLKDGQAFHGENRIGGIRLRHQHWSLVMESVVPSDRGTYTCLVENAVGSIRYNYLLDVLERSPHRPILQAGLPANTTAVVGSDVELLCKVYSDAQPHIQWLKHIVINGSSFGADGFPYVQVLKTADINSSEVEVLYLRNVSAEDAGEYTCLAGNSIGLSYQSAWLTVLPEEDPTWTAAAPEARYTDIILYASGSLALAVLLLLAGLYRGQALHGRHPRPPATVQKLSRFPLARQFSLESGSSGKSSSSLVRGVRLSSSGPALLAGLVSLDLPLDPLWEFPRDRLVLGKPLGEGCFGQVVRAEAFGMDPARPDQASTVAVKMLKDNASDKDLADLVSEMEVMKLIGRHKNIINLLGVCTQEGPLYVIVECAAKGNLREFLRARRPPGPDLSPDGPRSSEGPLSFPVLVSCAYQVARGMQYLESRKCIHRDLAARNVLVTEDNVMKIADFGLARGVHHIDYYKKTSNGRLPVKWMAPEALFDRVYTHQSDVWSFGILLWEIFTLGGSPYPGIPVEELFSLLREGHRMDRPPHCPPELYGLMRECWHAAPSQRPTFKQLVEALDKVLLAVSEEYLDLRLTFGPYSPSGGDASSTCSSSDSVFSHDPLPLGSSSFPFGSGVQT
Vascular endothelial growth factor receptor 1 (Homo sapiens), sequence (P17948 whole entry): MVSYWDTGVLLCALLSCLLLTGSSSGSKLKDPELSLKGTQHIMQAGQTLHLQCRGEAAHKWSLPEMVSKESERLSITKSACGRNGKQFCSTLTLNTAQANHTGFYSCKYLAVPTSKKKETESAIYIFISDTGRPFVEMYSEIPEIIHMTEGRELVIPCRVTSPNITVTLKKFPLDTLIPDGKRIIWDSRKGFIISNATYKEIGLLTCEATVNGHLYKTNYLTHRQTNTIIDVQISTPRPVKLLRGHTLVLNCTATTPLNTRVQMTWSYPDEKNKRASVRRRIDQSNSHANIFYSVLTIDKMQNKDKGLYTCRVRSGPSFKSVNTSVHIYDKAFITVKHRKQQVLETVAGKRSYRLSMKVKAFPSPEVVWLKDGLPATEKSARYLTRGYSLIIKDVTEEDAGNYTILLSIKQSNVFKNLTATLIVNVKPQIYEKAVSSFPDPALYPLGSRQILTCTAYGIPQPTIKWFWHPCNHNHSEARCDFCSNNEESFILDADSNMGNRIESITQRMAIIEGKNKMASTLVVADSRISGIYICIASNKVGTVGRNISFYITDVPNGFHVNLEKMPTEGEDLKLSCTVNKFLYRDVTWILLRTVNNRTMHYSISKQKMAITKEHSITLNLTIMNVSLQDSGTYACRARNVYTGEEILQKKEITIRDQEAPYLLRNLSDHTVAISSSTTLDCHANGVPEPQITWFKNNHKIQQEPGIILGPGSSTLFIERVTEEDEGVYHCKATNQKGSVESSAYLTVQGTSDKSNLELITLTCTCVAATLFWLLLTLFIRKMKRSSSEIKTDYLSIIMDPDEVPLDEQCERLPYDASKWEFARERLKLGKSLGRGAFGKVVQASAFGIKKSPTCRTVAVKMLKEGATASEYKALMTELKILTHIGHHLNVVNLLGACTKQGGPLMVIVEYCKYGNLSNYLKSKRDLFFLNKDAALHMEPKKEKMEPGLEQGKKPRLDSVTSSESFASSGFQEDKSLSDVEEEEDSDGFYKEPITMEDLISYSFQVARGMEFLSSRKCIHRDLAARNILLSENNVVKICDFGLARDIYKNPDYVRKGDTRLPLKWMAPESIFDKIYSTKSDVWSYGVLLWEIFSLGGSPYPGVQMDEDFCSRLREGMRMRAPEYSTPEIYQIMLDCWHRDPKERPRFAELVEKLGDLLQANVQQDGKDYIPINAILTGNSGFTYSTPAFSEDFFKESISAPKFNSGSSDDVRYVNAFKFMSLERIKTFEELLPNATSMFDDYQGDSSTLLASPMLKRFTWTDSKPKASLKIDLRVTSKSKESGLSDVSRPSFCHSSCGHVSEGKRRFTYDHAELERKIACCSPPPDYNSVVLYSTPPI
Non-receptor tyrosine-protein kinase TYK2 (Homo sapiens), sequence (P29597 whole entry): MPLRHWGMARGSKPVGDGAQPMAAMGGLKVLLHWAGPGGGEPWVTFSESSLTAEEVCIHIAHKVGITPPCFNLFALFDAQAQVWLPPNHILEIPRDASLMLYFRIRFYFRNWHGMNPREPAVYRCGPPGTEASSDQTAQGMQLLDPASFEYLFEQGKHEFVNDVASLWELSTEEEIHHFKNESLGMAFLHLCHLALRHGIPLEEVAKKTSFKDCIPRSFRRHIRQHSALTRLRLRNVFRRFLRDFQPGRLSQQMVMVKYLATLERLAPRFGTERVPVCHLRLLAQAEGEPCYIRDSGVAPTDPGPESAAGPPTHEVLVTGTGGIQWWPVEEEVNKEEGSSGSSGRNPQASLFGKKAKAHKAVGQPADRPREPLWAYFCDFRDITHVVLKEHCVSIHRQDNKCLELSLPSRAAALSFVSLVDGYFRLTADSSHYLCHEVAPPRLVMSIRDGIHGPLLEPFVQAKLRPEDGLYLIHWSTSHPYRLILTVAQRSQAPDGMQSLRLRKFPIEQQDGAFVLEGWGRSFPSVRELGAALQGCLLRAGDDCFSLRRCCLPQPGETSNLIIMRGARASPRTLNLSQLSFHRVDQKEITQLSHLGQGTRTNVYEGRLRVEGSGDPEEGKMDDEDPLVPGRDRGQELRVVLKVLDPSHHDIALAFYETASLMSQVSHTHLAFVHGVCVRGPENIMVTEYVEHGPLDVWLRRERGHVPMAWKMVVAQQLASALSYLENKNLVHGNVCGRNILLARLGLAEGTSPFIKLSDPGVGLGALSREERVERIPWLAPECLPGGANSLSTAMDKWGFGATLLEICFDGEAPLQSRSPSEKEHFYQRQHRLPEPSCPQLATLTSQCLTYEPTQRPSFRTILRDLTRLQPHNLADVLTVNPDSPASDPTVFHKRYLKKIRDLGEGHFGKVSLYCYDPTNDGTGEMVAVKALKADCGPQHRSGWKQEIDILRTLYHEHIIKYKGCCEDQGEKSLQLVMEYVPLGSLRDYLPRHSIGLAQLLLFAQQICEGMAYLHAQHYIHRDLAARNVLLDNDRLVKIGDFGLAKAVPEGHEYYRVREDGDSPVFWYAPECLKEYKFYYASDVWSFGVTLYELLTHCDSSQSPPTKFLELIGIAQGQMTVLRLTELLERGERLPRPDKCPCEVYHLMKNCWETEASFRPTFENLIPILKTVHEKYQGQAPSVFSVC

Row | SMILES | inhibition [1] [%] | inhibition [2] [%] | inhibition [3] [%] | inhibition [4] [%] | inhibition [5] [%] | inhibition [6] [%] | inhibition [7] [%] | inhibition [8] [%] | inhibition [9] [%] | inhibition [10] [%]
1 | CS(=O)(=O)CCNCc1nc(-c2ccc3ncnc(Nc4ccc(F)c(Cl)c4)c3c2)cs1 | -0.36 | 5.78 | 10.6 | 1.98 | -0.42 | -0.6 | 0.63 | 2.29 | -3.18 | 0.5
2 | O=C1NC(=O)C(c2ccc(Cl)cc2)=C1Nc1ccc(Cl)c(C(=O)O)c1 | 1.95 | 0.15 | 2.1 | 0.79 | 2.99 | -0.57 | 1.93 | -7.38 | 0.43 | -0.81
3 | O=C1NC(=O)C(N2CCc3ccccc32)=C1c1ccc(Cl)cc1 | 1.44 | 2.39 | 8.07 | 1.82 | 5.14 | 2.06 | 5.05 | -2.14 | -4.27 | 3.4
4 | CCn1c(-c2nonc2N)nc2cncc(C(=O)N3CC[C@H](N)C3)c21 | 0.42 | 3.4 | 1.29 | -0.71 | 4.67 | 1.58 | 1.11 | -5.73 | -0.04 | 4.09
5 | NCc1ccc(-c2nc(-c3ccc(Cl)c(O)c3)c(-c3ccncc3)[nH]2)cc1 | 2.75 | 4.3 | 32.8 | 19.8 | 70.6 | -0.2 | 3.28 | 2.87 | -1.84 | 0.69
6 | CC(=O)Nc1cccc(C#Cc2cncnc2Nc2ccc(OCc3cccc(F)c3)c(Cl)c2)n1 | 0.7 | 4.5 | 3.79 | -1.03 | -0.69 | -2.34 | -0.61 | 1.25 | 2.39 | 0.18
7 | COc1ccc2cc(-c3c(-c4ccncc4)nc(-c4ccc([S+](C)[O-])cc4)n3C)ccc2c1 (stereo not given) | 1.73 | 1.14 | 6.14 | -2.5 | -1.05 | 1.98 | 1.93 | -0.4 | -4.84 | 0.64
8 | O=C(Nc1n[nH]c2nc(-c3ccco3)c(Br)cc12)C1CC1 | 2.76 | 2.88 | 11.3 | 2.26 | 4.22 | 1.23 | 2.62 | -1.82 | -1.51 | 2.22
9 | Cc1ccc(C(=O)NC2CCCCC2)cc1-c1ccc(C(=O)NCC2CC2)cc1 | 2.89 | 2.07 | 5.25 | 2.97 | 2.09 | 0.22 | -0.64 | -1.58 | -2.34 | 1.42
10 | Cc1nnc(-c2ccc(C)c(-c3ccc(C(=O)Nc4cccc(C#N)c4)cc3)c2)o1 | 0.88 | 4.67 | 5.11 | -0.39 | 1.58 | -0.61 | 1.58 | 0.86 | -1.12 | 1.94
11 | Nc1ncnc2occ(-c3ccc(NC(=O)Nc4cccc(C(F)(F)F)c4)cc3)c12 | 13.3 | 3.07 | 25.1 | 56 | 91 | 85.3 | 93.9 | 18.4 | -3.79 | 3.18
12 | COc1cc2ncn(-c3cc(O[C@@H](C)c4ccccc4Cl)c(C(N)=O)s3)c2cc1OC | 2.7 | 5.04 | 32.2 | 4.55 | 13.3 | 5.29 | 3.2 | -3.12 | -4.63 | 2.45
13 | CCn1c(-c2nonc2N)nc2c(N3CCCC3)nccc21 | -0.48 | -0.82 | -0.02 | -0.79 | -0.61 | -0.78 | -2 | -4.93 | 4.26 | -1.31
14 | COc1cccc(-n2ncc3c(N/N=C/c4cccc(F)c4)ncnc32)c1 | -5.17 | 7.31 | 32.6 | -0.74 | 3.31 | 0.44 | 6.78 | 9.42 | -0.15 | 3.08
15 | COc1ccc(-c2coc3ncnc(N)c23)cc1 | 1.55 | 0.55 | 5.25 | -1.7 | 2.37 | 2.97 | 4.59 | 3.34 | -3.97 | 2.29
16 | CS(=O)(=O)Nc1ccc(N/C=C2\C(=O)Nc3ccccc32)cc1 | 5.07 | 1.13 | 15 | 4.31 | 20.8 | 18.4 | 74.1 | 18.7 | 9.24 | -2.18
17 | Nc1nc(-c2ccccn2)c(-c2ccc3ncccc3n2)s1 | 0.28 | 1.09 | 2.08 | 0.57 | 5.82 | 8.03 | 2.99 | -0.61 | -1.33 | 1.89

Row | SMILES | inhibition [1] [%] | inhibition [2] [%] | inhibition [3] [%] | inhibition [4] [%] | inhibition [5] [%] | inhibition [6] [%] | inhibition [7] [%] | inhibition [8] [%] | inhibition [9] [%] | inhibition [10] [%]
18 | Cc1nn(C)c2cc(N(C)c3ccnc(Nc4cccc(S(N)(=O)=O)c4)n3)ccc12 | 0.29 | 14.8 | 48 | 2.5 | 30 | 2.69 | 15.4 | 2.72 | 2.39 | 6.07
19 | CCn1c(-c2nonc2N)nc2ccncc21 | -0.3 | 0.66 | 1.16 | 0.15 | -0.38 | 3.16 | 1.23 | -3.67 | -0.83 | -0.29
20 | [O-][S+]1CCN(Cc2ccc(-c3ccc4ncnc(Nc5ccc(OCc6ccccc6)c(F)c5)c4c3)o2)CC1 | 0.02 | 0.4 | 9.74 | 1.64 | -1.13 | -0.1 | 2.1 | -4.8 | -3.99 | 1.34
21 | NC(=O)c1ccc(-c2nc(-c3ccccn3)c(-c3ccc4c(c3)OCO4)[nH]2)cc1 | -0.14 | 3.69 | 5.27 | -0.48 | -1 | 1.89 | 2.37 | 1.11 | -0.31 | 2.08
22 | Nc1ncnc2occ(-c3ccc(NC(=O)Nc4cc(C(F)(F)F)cc(C(F)(F)F)c4)cc3)c12 | 9.49 | 1.01 | 15.9 | 23.4 | 73.9 | 19 | 78.3 | 12.8 | -5.22 | 2.97
23 | CN(C)c1cc2c(Nc3ccc4nc(Cc5ccccc5)[nH]c4c3)ncnc2cn1 | 13.5 | 17.2 | 42.2 | 3.21 | 11.2 | 0.49 | 0.52 | -0.65 | -7.84 | 3.2
24 | CCCN1CCC=C(c2ccc(Nc3nc(Nc4ccccc4C(N)=O)c4cc[nH]c4n3)c(C)c2)C1 | 1.82 | -0.56 | 4.71 | -0.55 | 5.76 | 6.74 | 9.96 | 3.17 | -1.46 | 0.75
25 | COc1cc(C=NNc2ncnc3c2cnn3-c2ccccc2)ccc1O | 3.32 | 12.8 | 49.6 | 3.24 | 15.1 | 15.6 | 54.6 | 17.7 | 0.57 | 5.56
26 | CCn1c(-c2nonc2N)nc2cncc(C(=O)N3CCNCC3)c21 | 2.67 | 1.29 | 2.57 | 0.7 | 2.54 | 5.99 | 4.6 | -1.23 | -2.3 | 1.84
27 | CC(C)=Cc1cccc2c1/C(=N/Nc1ccc(S(N)(=O)=O)cc1)C(=O)N2 | 1.59 | 5.76 | 25.3 | 1.39 | 13.9 | 6.79 | 48.9 | 15.6 | 20.7 | 2.83
28 | CS(=O)(=O)CCNCc1ccc(-c2ccc3ncnc(Nc4ccc(OCc5cccc(F)c5)c(C(F)(F)F)c4)c3c2)o1 | -0.05 | 3.99 | 2.16 | -0.83 | -0.68 | 1 | 1.21 | -2.74 | -3.56 | 3.52
29 | COc1cc2c(cc1Nc1nc(N3CCc4ccccc43)c3cc[nH]c3n1)N(C(=O)CN(C)C)CC2 | 0.78 | -0.2 | 3.44 | 1.49 | 2.02 | 0.56 | -1.35 | -2.55 | -2.82 | 1.61
30 | COC(=O)Nc1nc2cc(Oc3cccc(NC(=O)Nc4cc(C(F)(F)F)ccc4F)c3)ccc2[nH]1 | 0.74 | 1.17 | 3.3 | 2.97 | 25.7 | -3.12 | 3.93 | 1.62 | 1.94 | -1.36
31 | CS(=O)(=O)CCN(CC#N)Cc1ccc(-c2ccc3ncnc(Nc4ccc(OCc5cccc(F)c5)c(Cl)c4)c3c2)o1 | -4.08 | 0.96 | 1.68 | 3.08 | 6.33 | -0.67 | 2.32 | -4.23 | -4.41 | -1.18
32 | CCc1cccc(NC(=O)Nc2ccc(Oc3ccc4nc(NC(=O)OC)[nH]c4c3)cc2)c1 | -0.63 | 5.68 | 5.18 | 36.4 | 43.8 | 37.4 | 48 | 1.59 | -2.46 | 10.6
33 | COc1cc2ncn(-c3cc(OCc4ccccc4Cl)c(C(N)=O)s3)c2cc1OC | 2.76 | 3.61 | 19.1 | 0.69 | 9.81 | 0.85 | 3.62 | -2.29 | 2.41 | 1.87
34 | O=C1NC(=O)C(c2ccccc2Cl)=C1Nc1cccc(O)c1 | 0.13 | 1.27 | 2.07 | 0.36 | 0.77 | 2.15 | 2.8 | 3.17 | -2.87 | 1.29
